Reference: PubChem BioAssay (Tox21)
Values without a mark were called inactive. Inconclusive results are not listed. Entries that show only a call come without a potency. Calls of active or inactive are those of the source. Unless noted, calls follow the shape of the full dose curve.

Columns and labels:
[1] = Nuclear factor erythroid 2-related factor 2/antioxidant responsive element (Nrf2/ARE) small molecule agonists: qHTS cell viability counter screen in human keratinocytes (AID 1919968; active = well fitted curve in the direction sought with a large enough effect in the repeat runs; an effect the other way counts as inactive or inconclusive; also: nearly all actives have a fitted effect of over 55% in size; also: potency is read from the fitted curve at half-maximal effect)
Summary of the method: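 Stably transfected HaCaT (KeratinoSens), 1,500/well. Test agents in DMSO were applied for 23 h, 37 C/5% CO2. CellTiter-Fluor was incubated 1 h before the fluorescence read.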

[2] = Nuclear factor erythroid 2-related factor 2/antioxidant responsive element (Nrf2/ARE) small molecule agonists: luciferase reporter gene qHTS assay in human keratinocytes (AID 1919969); also: nearly all actives have a fitted effect of over 35% in size; also: potency is read from the fitted curve at half-maximal effect
[3] = G protein-coupled receptor (GPCR) small molecule agonists, calcium flux assay: HEK293 wild type cell line counter screen (AID 1920065)
Summary of the method: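 Following 18 h incubation at 37 C/5% CO2, plates got calcium dye for 1 h; compounds, ATP or DMSO were then pinned in and fluorescence followed kinetically (480/540 nm).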

[4] = p53 small molecule agonists, cell-based qHTS assay with human liver microsomes (AID 1963577)
Summary of the method: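 Fluorescence of the beta-lactamase reporter in p53RE-bla cells, detected with LiveBLAzer substrate (2 h, room temperature, dark), served as the read-out after 16 h compound exposure at 37 C with human liver microsomes and NADPH, each 0.5 mg/mL final.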

[5] = p53 small molecule agonists, cell-based qHTS assay with rat liver microsomes (AID 1963578)
Summary of the method: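 Cells carrying a p53 response element–beta-lactamase reporter were plated and rested 5 h, then dosed with compound in DMSO plus rat liver microsomes and NADPH, each at 0.5 mg/mL final. After 16 h at 37 C, LiveBLAzer substrate was added for 2 h.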

[6] = target: 5-hydroxytryptamine receptor 2A (Homo sapiens) (UniProt P28223); test: 5-hydroxytryptamine receptor 2A (HTR2A) small molecule antagonists, cell-based qHTS assay (AID 1963586); also: nearly all actives have a fitted effect of over 45% in size; also: potency is read from the fitted curve at half-maximal effect
5-hydroxytryptamine receptor 2A (Homo sapiens), sequence (P28223 whole entry, looked up): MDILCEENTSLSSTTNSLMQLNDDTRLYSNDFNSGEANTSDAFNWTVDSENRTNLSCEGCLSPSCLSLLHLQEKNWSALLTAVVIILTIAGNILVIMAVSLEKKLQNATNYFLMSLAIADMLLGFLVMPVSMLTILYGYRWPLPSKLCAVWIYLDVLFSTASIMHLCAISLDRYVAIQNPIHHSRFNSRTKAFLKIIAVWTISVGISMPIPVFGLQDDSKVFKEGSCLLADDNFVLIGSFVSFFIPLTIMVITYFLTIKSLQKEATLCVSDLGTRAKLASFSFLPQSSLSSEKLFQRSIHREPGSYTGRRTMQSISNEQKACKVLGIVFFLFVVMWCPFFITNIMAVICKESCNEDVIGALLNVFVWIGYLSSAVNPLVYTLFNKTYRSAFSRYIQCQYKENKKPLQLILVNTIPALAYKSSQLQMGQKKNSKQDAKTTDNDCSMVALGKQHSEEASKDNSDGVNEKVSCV
Summary of the method: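 CHO cells stably expressing human HTR2A were plated for 18 h at 37 C, then loaded with calcium dye for 1 h. Compounds were preincubated 5 min at room temperature before DOI (4 nM solution) was added. Kinetic fluorescence was read for 3 min.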

[7] = target: 5-hydroxytryptamine receptor 2A (Homo sapiens) (UniProt P28223); test: 5-hydroxytryptamine receptor 2A (HTR2A) small molecule agonists, cell-based qHTS assay (AID 1963587); also: nearly all actives have a fitted effect of over 30% in size; also: potency is read from the fitted curve at half-maximal effect
Summary of the method: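 Kinetic calcium-flux fluorescence (2 min, 1 sec intervals) after compound addition in agonist mode. HTR2A-CHO cells were cultured 18 h, then dye-loaded 1 h at 37 C.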

[8] = target: Muscarinic acetylcholine receptor M1 (Homo sapiens) (UniProt P11229); test: Cholinergic receptor muscarinic 1 (CHRM1) small molecule antagonists, cell-based qHTS assay (AID 1963588); also: nearly all actives have a fitted effect of over 40% in size; also: potency is read from the fitted curve at half-maximal effect
Muscarinic acetylcholine receptor M1 (Homo sapiens), sequence (P11229 whole entry, looked up): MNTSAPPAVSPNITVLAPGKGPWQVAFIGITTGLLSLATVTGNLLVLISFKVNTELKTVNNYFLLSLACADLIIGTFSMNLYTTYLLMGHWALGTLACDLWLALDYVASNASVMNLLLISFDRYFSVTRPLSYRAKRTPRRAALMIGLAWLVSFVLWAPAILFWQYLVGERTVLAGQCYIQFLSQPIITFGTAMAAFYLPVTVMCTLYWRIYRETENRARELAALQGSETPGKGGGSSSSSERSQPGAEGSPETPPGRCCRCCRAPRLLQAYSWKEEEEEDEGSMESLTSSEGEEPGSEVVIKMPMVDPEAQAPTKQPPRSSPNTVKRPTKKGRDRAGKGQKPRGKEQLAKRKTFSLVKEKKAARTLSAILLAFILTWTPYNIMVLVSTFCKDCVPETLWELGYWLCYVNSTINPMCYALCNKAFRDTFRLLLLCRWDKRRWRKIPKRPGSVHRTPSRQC
Summary of the method: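 Compounds were tested at 15 concentrations in three independent runs. Dye-loaded CHRM1-CHO cells were exposed 5 min at room temperature before stimulation by acetylcholine added at 50nM. Intracellular calcium was read kinetically on FDSS for 3 min.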

[9] = target: Muscarinic acetylcholine receptor M1 (Homo sapiens) (UniProt P11229); test: Cholinergic receptor muscarinic 1 (CHRM1) small molecule agonists, cell-based qHTS assay (AID 1963589); also: nearly all actives have a fitted effect of over 35% in size
Summary of the method: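 Kinetic fluorescence (1 s intervals) of calcium-sensitive dye in human M1 CHO cells after compound addition; cells pre-incubated 18 h at 37 C/5% CO2 and dye-loaded 1 h.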

[10] = target: Beta-2 adrenergic receptor (Homo sapiens) (UniProt P07550); test: Adrenergic beta2 receptor (ADRB2) small molecule antagonists, cell-based qHTS assay (AID 1963592); also: series mostly up to about 92 µM; nearly all actives have a fitted effect of over 50% in size
Beta-2 adrenergic receptor (Homo sapiens), sequence (P07550 whole entry, looked up): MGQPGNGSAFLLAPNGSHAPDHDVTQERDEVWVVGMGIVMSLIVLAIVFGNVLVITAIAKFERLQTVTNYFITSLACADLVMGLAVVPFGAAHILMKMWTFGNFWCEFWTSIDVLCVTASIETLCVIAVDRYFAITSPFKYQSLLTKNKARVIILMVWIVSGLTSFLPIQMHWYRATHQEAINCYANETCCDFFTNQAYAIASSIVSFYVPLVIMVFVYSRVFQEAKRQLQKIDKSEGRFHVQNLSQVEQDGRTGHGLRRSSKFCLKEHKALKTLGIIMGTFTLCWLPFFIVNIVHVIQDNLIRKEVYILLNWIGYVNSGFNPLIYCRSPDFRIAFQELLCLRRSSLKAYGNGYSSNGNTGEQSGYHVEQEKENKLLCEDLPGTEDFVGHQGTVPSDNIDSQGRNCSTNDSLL
Summary of the method: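 Assay format: CHO-ADRB2 cells, 18-20hr seeding at 37C/5% CO2, then compound plus 1nM isoproterenol agonist mix for 0.5hr RT. Homogeneous time-resolved fluorescence cAMP detection after 1hr, expressed as 665/615 nm ratio.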

[11] = target: D(2) dopamine receptor (Homo sapiens) (UniProt P14416); test: Dopamine D2 receptor (DRD2) small molecule agonists, cell-based qHTS assay (AID 1963594); also: nearly all actives have a fitted effect of over 35% in size
D(2) dopamine receptor (Homo sapiens), sequence (P14416 whole entry, looked up): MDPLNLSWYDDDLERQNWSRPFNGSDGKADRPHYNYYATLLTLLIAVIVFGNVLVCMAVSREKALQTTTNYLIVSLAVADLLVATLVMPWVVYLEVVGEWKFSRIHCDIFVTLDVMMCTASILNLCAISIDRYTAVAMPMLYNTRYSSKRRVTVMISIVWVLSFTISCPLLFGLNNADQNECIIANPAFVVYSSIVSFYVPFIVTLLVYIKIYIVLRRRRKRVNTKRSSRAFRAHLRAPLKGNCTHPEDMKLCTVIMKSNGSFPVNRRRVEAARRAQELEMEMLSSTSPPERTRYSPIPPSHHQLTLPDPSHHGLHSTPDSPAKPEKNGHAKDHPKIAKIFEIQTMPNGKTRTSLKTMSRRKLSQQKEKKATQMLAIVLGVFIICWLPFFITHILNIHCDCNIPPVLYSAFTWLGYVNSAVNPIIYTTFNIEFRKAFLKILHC
Summary of the method: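 cAMP accumulation in DRD2-HEK293 cells measured by HTRF after 1 h detection; compounds added 10 min before NKH477 (200nM […]) forskolin-analogue stimulation, 30 min at room temperature, with Ro20-1724 present at 0.1 mM final.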

[12] = target: D(2) dopamine receptor (Homo sapiens) (UniProt P14416); test: Dopamine D2 receptor (DRD2) small molecule antagonists, cell-based qHTS assay (AID 1963595; active = well fitted inhibition curve with a large enough effect in the signal ratio in the repeat runs, with a control signal flat; the % refers to the signal ratio)
Summary of the method: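 HTRF cAMP read-out at 665 and 620 nm emission (340 nm excitation). Antagonist mode: compounds were tested against 12 nM quinpirole in DRD2-HEK293 cells, with 200 nM NKH477 raising cAMP and 0.1 mM Ro20-1724 blocking its breakdown.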

[13] = p53 small molecule agonists, cell-based qHTS assay with human liver microsomes: qHTS cell viability counter screen (AID 1963579); also: nearly all actives have a fitted effect of over 45% in size; also: potency is read from the fitted curve at half-maximal effect
Summary of the method: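 Cytotoxicity counter screen: p53RE-bla, 4,000 cells/well; 5 h settle, 37 C/5% CO2; cpd + HLM 0.5 mg/mL + NADPH 0.5 mg/mL (final); 16 h, 37 C; CellTiter-Glo, 30 min RT, luminescence.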

[14] = target: KiSS-1 receptor (Homo sapiens) (UniProt Q969F8); test: Human kisspeptin (KISS1R) small molecule agonists, calcium flux assay in KISS1R-HEK293 cells (AID 1920064; active = well fitted curve in the direction sought with a large enough effect in the repeat runs; an effect the other way counts as inactive or inconclusive)
KiSS-1 receptor (Homo sapiens), sequence (Q969F8 whole entry, looked up): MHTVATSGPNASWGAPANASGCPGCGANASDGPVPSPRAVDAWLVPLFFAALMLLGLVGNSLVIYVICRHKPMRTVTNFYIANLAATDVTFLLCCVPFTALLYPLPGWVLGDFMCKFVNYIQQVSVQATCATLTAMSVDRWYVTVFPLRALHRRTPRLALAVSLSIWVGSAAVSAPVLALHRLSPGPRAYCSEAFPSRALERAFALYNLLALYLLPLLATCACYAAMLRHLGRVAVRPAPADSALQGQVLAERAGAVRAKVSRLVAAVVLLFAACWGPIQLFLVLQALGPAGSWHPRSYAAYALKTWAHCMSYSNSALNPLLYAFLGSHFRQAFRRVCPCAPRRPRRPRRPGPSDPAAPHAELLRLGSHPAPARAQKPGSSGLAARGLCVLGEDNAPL
Summary of the method: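 After overnight (18 h) culture at 37 C/5% CO2, human KISS1R-HEK293 cells received calcium dye for 1 h, then test compound; emission at 540 nm (excitation 480 nm) was tracked for 3 min.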

[15] = p53 small molecule agonists, cell-based qHTS assay with rat liver microsomes: qHTS cell viability counter screen (AID 1963580); also: nearly all actives have a fitted effect of over 45% in size
Summary of the method: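 Cytotoxicity counter screen: intracellular ATP read by CellTiter-Glo luminescence in the p53 reporter wells. HCT-116 p53RE-bla cells were treated for 16 h at 37 C alongside rat liver microsomes and NADPH, each 0.5 mg/mL final.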

[16] = p53 small molecule agonists, cell-based qHTS assay: qHTS cell viability counter screen (AID 1963581); also: nearly all actives have a fitted effect of over 45% in size
Summary of the method: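 qHTS counter screen: 16 h compound exposure at 37 C of p53RE-bla HCT-116 cells (4,000 per well, seeded 5 h prior), cell viability by ATP luminescence.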

[17] = cAMP Responsive Elements (CRE) small molecule agonists, cell-based qHTS assay (AID 1963590)
Summary of the method: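 Test agents in DMSO were incubated 3 h at 37 C/5% CO2 with CRE-bla HEK 293T cells seeded 18 h earlier; LiveBLAzer B/G FRET substrate was added and read after 2 h at room temperature.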

[18] = p53 small molecule agonists, cell-based qHTS assay (AID 1963582; active = well fitted activation curve with a large enough effect in the signal ratio in the repeat runs, not every such curve was filed as active; the % refers to the signal ratio)
Summary of the method: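 Measured: fluorescence from cleaved LiveBLAzer substrate. System: p53RE-bla cells, 16 h compound treatment at 37 C, 2 h substrate step at room temperature.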

[19] = cAMP Responsive Elements (CRE) small molecule antagonists, cell-based qHTS assay (AID 1963591; active = well fitted inhibition curve with a large enough effect in the signal ratio in the repeat runs, not every such curve was filed as active; the % refers to the signal ratio)
Summary of the method: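 Reporter line CRE-bla HEK 293T in dialyzed-FBS DMEM; cells preincubated 18 h, treated 3 h with compound plus NKH477 (0.25 uM final); LiveBLAzer FRET, 2 h RT.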

[20] = target: Gonadotropin-releasing hormone receptor (Homo sapiens) (UniProt P30968); test: Human gonadotropin-releasing hormone receptor (GnRHR) small molecule agonists, calcium flux assay in GnRHR-HEK293 cells (AID 1920063); also: nearly all actives have a fitted effect of over 35% in size
Gonadotropin-releasing hormone receptor (Homo sapiens), sequence (P30968 whole entry, looked up): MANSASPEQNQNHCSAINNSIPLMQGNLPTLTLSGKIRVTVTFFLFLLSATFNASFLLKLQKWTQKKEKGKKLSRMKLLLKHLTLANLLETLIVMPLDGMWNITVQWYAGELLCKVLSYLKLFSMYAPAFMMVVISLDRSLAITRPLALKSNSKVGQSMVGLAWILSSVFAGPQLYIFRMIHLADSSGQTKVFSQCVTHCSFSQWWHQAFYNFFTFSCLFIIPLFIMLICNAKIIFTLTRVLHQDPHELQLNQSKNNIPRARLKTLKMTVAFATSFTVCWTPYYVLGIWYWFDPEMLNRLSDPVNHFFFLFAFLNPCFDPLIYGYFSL
Summary of the method: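 Stable human GnRHR HEK293 line. 18 h plating, then calcium dye for 1 h at 37 C. Agonist-mode compound addition from DMSO stocks; fluorescence monitored 3 min.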

SMILES | Potency [1] | Potency [2] | Potency [3] | Potency [4] | Potency [5] | Potency [6] | Potency [7] | Potency [8] | Potency [9] | Potency [10] | Potency [11] | Potency [12] | Potency [13] | Potency [14] | Potency [15] | Potency [16] | Potency [17] | Potency [18] | Potency [19] | Potency [20]
C=CC(=O)OCCn1c(=O)n(CCOC(=O)C=C)c(=O)n(CCOC(=O)C=C)c1=O | 30.6 µM (active) | 15.4 µM (active) | inactive | inactive | inactive | inactive | inactive | inactive | inactive | inactive | inactive | inactive | – | – | – | – | – | – | – | –
CCCCCCOc1cc(C)c(O)c(C)c1C | 31 µM (active) | inactive | inactive | inactive | inactive | 19 µM (active) | 39.4 µM (active) | inactive | – | – | inactive | – | 26 µM (active) | – | – | – | – | – | – | –
CC(C)c1ccc(O)c(C(C)C)c1 | inactive | 68.6 µM (active) | – | inactive | inactive | – | 54.9 µM (active) | – | inactive | inactive | – | inactive | – | inactive | inactive | inactive | – | – | – | –
Nc1nc(N)c2nc(CNc3ccc(C(=O)N[C@@H](CCC(=O)O)C(=O)O)cc3)cnc2n1 | inactive | inactive | – | inactive | – | – | – | – | – | inactive | inactive | inactive | inactive | inactive | inactive | – | inactive | – | – | –
Cc1ccc(N)cc1O | inactive | 24.3 µM (active) | inactive | – | – | – | inactive | inactive | inactive | – | – | – | – | inactive | inactive | – | – | – | – | –
C=C1c2cccc(O)c2C(O)=C2C(=O)[C@]3(O)C(O)=C(C(N)=O)C(=O)[C@@H](N(C)C)[C@@H]3[C@@H](O)[C@H]12 | inactive | inactive | inactive | – | – | inactive | inactive | inactive | inactive | inactive | inactive | inactive | – | inactive | inactive | inactive | inactive | inactive | inactive | –
CC/C(=C(/c1ccc(O)cc1)c1ccc(OCCN(C)C)cc1)c1ccccc1 | 18 µM (active) | inactive | inactive | – | – | – | 28.8 µM (active) | 13.9 µM (active) | – | – | inactive | – | 26.9 µM (active) | inactive | – | – | – | – | – | –
C[C@@H](NCCCc1cccc(C(F)(F)F)c1)c1cccc2ccccc12 | 29.8 µM (active) | inactive | inactive | inactive | inactive | – | 23.9 µM (active) | inactive | – | – | inactive | – | inactive | – | inactive | – | – | inactive | – | –
CCOC(=O)c1ccccc1OC | inactive | inactive | inactive | – | – | inactive | – | – | – | inactive | inactive | inactive | inactive | – | inactive | inactive | inactive | – | inactive | –
O=C(CN1CCNCC1)NC1CCCCC1 | inactive | – | inactive | inactive | inactive | inactive | inactive | inactive | inactive | – | inactive | inactive | inactive | inactive | inactive | inactive | inactive | inactive | inactive | inactive
C[C@@]12CCC[C@H]1[C@@H]1CC[C@H]3C[C@@H](O)CC[C@]3(C)[C@H]1CC2 | inactive | – | inactive | inactive | inactive | inactive | inactive | inactive | inactive | – | inactive | inactive | inactive | inactive | inactive | inactive | inactive | inactive | inactive | inactive
C=CC(=O)OCCC#N | inactive | – | inactive | inactive | inactive | inactive | inactive | inactive | inactive | inactive | inactive | inactive | inactive | inactive | inactive | inactive | inactive | inactive | inactive | inactive
CC(=O)OCC(C)OC(C)=O (stereo unspecified) | inactive | – | inactive | inactive | inactive | inactive | inactive | inactive | inactive | inactive | inactive | inactive | inactive | inactive | inactive | inactive | inactive | inactive | inactive | inactive
CN(C)Cc1cc(C(C)(C)C)c(O)c(C(C)(C)C)c1 | inactive | – | inactive | inactive | inactive | 3.75 µM (active) | inactive | inactive | inactive | – | inactive | inactive | inactive | inactive | inactive | inactive | inactive | inactive | inactive | inactive
CC(C)COC(=O)CC(C(=O)OCC(C)C)S(=O)(=O)O (stereo unspecified) | inactive | – | inactive | inactive | inactive | inactive | inactive | inactive | inactive | inactive | inactive | inactive | inactive | inactive | inactive | inactive | inactive | inactive | inactive | inactive
NCCc1cnc[nH]1 | inactive | – | inactive | inactive | inactive | inactive | inactive | inactive | inactive | inactive | inactive | inactive | inactive | inactive | inactive | inactive | inactive | inactive | inactive | inactive
CC(=O)c1ccc(OCC(=O)N2CCCCC2)cc1 | inactive | – | inactive | inactive | inactive | inactive | inactive | inactive | inactive | inactive | inactive | inactive | inactive | inactive | inactive | inactive | inactive | inactive | inactive | inactive
CCCC(=O)OC | inactive | – | inactive | inactive | inactive | inactive | inactive | inactive | inactive | inactive | inactive | inactive | inactive | inactive | inactive | inactive | inactive | inactive | inactive | inactive
